In ChEMBL document CHEMBL5308504, “Tm Shift (DSF) assay results for EUbOPEN Chemogenomics Library” (2023):

target: T1, Transcription intermediary factor 1-alpha (Homo sapiens) (UniProt O15164); conditions: Compound concentration 20.0 uM, Protein concentration 2.0 uM, Result type QC Liability
T1 sequence (whole entry): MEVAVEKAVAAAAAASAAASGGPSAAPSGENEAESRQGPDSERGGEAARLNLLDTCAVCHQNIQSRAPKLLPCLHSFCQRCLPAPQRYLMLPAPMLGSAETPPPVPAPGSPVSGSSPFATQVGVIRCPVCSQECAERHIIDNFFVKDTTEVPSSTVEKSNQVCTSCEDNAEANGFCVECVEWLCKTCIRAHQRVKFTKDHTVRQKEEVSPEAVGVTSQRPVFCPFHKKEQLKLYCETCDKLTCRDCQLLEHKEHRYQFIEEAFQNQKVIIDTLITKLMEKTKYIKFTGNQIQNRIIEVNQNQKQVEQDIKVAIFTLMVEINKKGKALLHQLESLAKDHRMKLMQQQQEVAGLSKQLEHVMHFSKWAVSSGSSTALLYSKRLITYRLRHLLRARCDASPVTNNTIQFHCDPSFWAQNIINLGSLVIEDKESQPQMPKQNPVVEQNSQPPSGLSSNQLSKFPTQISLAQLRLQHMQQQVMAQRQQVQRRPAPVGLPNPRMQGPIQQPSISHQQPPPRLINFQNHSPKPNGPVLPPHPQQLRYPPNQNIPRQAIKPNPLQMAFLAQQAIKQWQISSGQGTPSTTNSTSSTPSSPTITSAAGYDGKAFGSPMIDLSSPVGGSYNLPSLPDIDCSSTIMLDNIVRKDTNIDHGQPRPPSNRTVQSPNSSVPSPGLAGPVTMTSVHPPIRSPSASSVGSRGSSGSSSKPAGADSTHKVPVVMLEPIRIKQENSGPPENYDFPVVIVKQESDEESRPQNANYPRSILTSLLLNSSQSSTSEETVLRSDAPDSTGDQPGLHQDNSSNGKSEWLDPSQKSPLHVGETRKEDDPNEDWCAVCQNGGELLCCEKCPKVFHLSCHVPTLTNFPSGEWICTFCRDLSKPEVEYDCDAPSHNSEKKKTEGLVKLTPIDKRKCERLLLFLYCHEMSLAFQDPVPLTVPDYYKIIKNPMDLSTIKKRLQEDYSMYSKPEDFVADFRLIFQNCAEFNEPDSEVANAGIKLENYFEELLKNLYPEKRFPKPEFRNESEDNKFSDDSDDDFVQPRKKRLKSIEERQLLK

Row | SMILES | ΔTm
1 | CNC(=O)c1c[nH]c2ccc(Nc3nccc(-c4ccccn4)n3)cc12 | -0.94 °C
2 | O=C1CN(c2ccccc2F)C(NCCN2CCOCC2)=C1c1nc2cc(Br)ccc2c(=O)[nH]1 | 0.25 °C
3 | C[C@H](CCOc1cccc(CC(=O)O)c1)N(Cc1cccc(C(F)(F)F)c1Cl)CC(c1ccccc1)c1ccccc1 | -0.56 °C
4 | CC(C)C[C@H](NC(=O)[C@@H](O)[C@H](N)Cc1ccccc1)C(=O)O | -0.82 °C
5 | Cc1nccn1-c1ccc(Sc2cccc(C3(C(N)=O)CCOCC3)c2)cc1 | -1.02 °C
6 | Cc1n[nH]c2ncc(C(=O)N3CCC[C@H]3c3ccc(Cl)cc3)cc12 | -1.73 °C
7 | COc1cc(-c2cncc(-c3ccc(N4CCN(C(C)C)CC4)cc3)c2C)cc(F)c1C(=O)N1CCCC1 | -3.48 °C
8 | COc1cc(O)c(C(CC(=O)N2C[C@H](C)C[C@H](C)C2)c2ccc3c(c2)OCO3)c(OC)c1 (some centres undefined) | -3.38 °C
9 | O=C1CCCc2[nH]c(-c3ccnc(NCC4CC4)c3)c(Nc3ccccc3)c21 | -0.08 °C
10 | O=C(O)CCn1c2c(c3ccccc31)C[C@H](NS(=O)(=O)c1ccc(F)cc1)CC2 | -1.73 °C
11 | COc1cc(C)c(S(=O)(=O)N(C)CCC(=O)N[C@H]2CC[C@@H](N3CCC4CN(C)CC4C3)CC2)c(C)c1 (some centres undefined) | -0.4 °C
12 | O=C(Nc1ccc(Cl)c(-c2ccccn2)c1)c1cccc(COc2ccc(Br)cc2CNCCO)c1 | -0.08 °C
13 | Cc1cc(-c2cnc(N)c3c(-c4ccc5scnc5c4)csc23)n(C)n1 | -1.95 °C
14 | Cc1nn(-c2nc3ccc(Cl)c(Cl)c3[nH]2)c(O)c1C1OC(=O)c2ccccc21 (centres undefined) | -1.16 °C
15 | Cc1cc2c(ncn2C2(C)CN(C(=O)c3ccn(CC4CCN([C@H]5C=CCCCC5)CC4)c3)C2)c(N)n1 | -2.7 °C
16 | CNc1oc(-c2cccc3ccccc23)nc1C#N | -0.7 °C
17 | Nc1ncnc2c1c(I)cn2[C@@H]1O[C@H](CO)[C@@H](O)[C@H]1O | -4 °C
18 | CCCCOc1c(C(=O)c2c(F)cc(C)cc2F)c[nH]c2nncc1-2 | -1.46 °C
19 | O=C(CNC(=O)c1ccc(-c2ccccc2)cc1)NC1CCCc2ccccc21 (centres undefined) | 2.55 °C
20 | CN(C(=O)c1cnn2cccnc12)c1cc2c(cc1N1CCOCC1)C(=O)N(C[C@@H](F)C(C)(C)O)C2 | -2.51 °C

Row | SMILES | ΔTm
21 | Cc1cc(CN)cc(C)c1-c1ncn(C)c1-c1cncn1C | 0.01 °C
22 | COC[C@@H](C)N[C@H]1CC[C@H](Nc2cc(-c3cccc(NCC4(C#N)CCOCC4)n3)c(Cl)cn2)CC1 | -3.05 °C
23 | CC(C)(C[C@H]1CN(S(=O)(=O)c2cccc(C(F)(F)F)c2)c2cc(-c3cc(F)cc(OC(F)F)c3)ccc2O1)C(=O)O | -2.16 °C
24 | Clc1cccc(Nc2nccc(NCCCN3CCOCC3)n2)c1 | -3.59 °C
25 | FC(F)(F)c1ccc(CNc2ccc(Cc3c[nH]c4ncc(Cl)cc34)cn2)cn1 | 1.98 °C
26 | CCCN1CCC(C#N)(NC(=O)[C@H](CC(C)(C)C)NC(=O)N2CCOCC2)CC1 | 0.46 °C
27 | O=C(Nc1ccccc1C(=O)O)c1cc(S(=O)(=O)c2ccccc2)ccc1Cl | 0.36 °C
28 | N#Cc1ccc(COc2ccc(Br)cc2CNCCO)cn1 | -0.53 °C
29 | CC(C)(C)NC(=O)c1cncn1C1CCN(c2ccc(-c3nnc(C(F)(F)F)o3)cn2)CC1 | 0.46 °C
30 | CC(F)(F)CN1C(=O)c2[nH]nc(-c3cccc4[nH]c(=O)oc34)c2C1c1ccc(Oc2cc(C(F)(F)F)cc(C(F)(F)F)c2)cc1 (centres undefined) | -1.2 °C
31 | Cc1ccc(C(=O)Nc2cc(N3CCN(C)CC3)cc(C(F)(F)F)c2)cc1-n1cc(-c2cnn(C)c2C)nn1 | -1.79 °C
32 | CN1CCN(c2ccnc(NCCc3ccccc3)n2)CC1 | -0.99 °C
33 | Cn1nc(-c2ccc(C(N)=O)cc2)c2ccccc2c1=O | 0.31 °C
34 | Nc1ncnc2c1c(COc1cccc(Cl)c1)nn2C1CCOCC1 | -2.38 °C
35 | COc1cc(N(C)c2ccnc3ccc(C(F)(F)F)cc23)cc(OC)c1OC | -4.07 °C
36 | CN1CCC(F)(Cn2cnc(-c3ccc(F)cn3)c2-c2ccnc3[nH]ccc23)CC1 | -2.99 °C
37 | CCn1c(CNC(=O)c2nc(Cl)cnc2N)[n+](CC)c2ccc(C(=O)N(C)CCN(C)C)cc21 | 0.2 °C
38 | Cn1cc(-n2cnc3c(NCc4nc5cc(Cl)c(Cl)cc5[nH]4)nc(N4CCOCC4)nc32)cn1 | -0.85 °C
39 | CC(C)(C)c1cc(NC(=O)c2csc(Nc3ccc(Cl)cc3)n2)no1 | 0.11 °C
